Bead autofluor: compound fluorescence in toxin protease inhibitor counterscreen; 360,000 compounds, 3.1% hits; fluorescence intensity (concentration not given with the values); AID 624483; compound autofluorescence counterscreen, microsphere flow cytometry; hits give high values; in the data active = fluorescence intensity above about 16000; inconclusive = no clear call, values can overlap the other calls
Anthrax LF inh2: inhibitors of Bacillus anthracis lethal factor protease | P15917 | multiplex microsphere protease cleavage assay, LF | inhibition, % at 10 µM | 360,000 compounds, 0.12% hits | AID 588501; note: plate controls were buffer without enzyme for full effect and enzyme alone for no effect
Target sequence (P15917 whole entry, looked up): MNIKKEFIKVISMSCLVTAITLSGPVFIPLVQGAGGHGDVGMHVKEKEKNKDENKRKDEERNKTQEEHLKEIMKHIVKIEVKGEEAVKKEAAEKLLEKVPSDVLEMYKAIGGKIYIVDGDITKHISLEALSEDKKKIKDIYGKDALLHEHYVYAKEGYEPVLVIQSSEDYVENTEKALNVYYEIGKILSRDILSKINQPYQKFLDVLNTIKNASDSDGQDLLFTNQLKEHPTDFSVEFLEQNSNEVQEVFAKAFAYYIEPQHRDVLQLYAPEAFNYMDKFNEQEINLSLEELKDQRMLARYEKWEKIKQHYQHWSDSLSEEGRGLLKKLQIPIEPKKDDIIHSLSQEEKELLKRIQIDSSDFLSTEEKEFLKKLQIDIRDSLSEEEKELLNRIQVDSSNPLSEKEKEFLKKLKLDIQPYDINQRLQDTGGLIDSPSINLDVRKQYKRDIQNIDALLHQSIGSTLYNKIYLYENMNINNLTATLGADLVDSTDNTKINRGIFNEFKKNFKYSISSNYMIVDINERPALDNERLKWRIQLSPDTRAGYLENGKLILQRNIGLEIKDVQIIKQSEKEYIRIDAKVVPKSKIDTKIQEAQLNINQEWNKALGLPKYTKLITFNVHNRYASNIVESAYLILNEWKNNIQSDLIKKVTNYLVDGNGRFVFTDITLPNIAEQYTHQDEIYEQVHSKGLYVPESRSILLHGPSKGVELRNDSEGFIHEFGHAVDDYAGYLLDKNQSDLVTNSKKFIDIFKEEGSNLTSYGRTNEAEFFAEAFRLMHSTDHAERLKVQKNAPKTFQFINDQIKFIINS
BoNT A protease: inhibitors of Botulinum neurotoxin A light chain protease; 360,000 compounds, 0.17% hits; multiplex microsphere protease substrate cleavage, flow cytometry; inhibition, % at 10 µM; note: plate controls were buffer without enzyme for full effect and enzyme alone for no effect
BoNT-F LC inh: BoNT F light chain protease inhibition | Multiplex microsphere protease cleavage assay, flow cytometry | inhibition, % at 10 µM | 360,000 compounds, 0.22% hits | AID 588497; in the data active = inhibition above about 35%, passing the limit was not always enough; inconclusive = no clear call, values can overlap the other calls; note: plate controls were buffer without enzyme for full effect and enzyme alone for no effect
Numbers without * were called inactive; ? = inconclusive. Shown are actives, neighbours in structure and some others; about 3.5% of the full set was active somewhere. Cut-off read from the data, not from the text of the source, unless noted: active = inhibition above about 30%; inconclusive = no clear call, values can overlap the other calls; inactive = below that.

SMILES	Bead autofluor	Anthrax LF inh2	BoNT A protease	BoNT-F LC inh
C=CCOc1c(CNc2ccc(C(=O)O)cc2)cccc1OCC	19846*	-0.2	?	9.2
COc1ccccc1OCC(=O)Nc1ccccn1	22764*	1.0	0.8	2.3
CCC(Sc1nc2ccccc2s1)C(=O)Nc1nnc(C)s1 (centres undefined)	22870*	-1.6	-1.2	-2.4
COC(=O)c1cc(OC)c(OC)cc1NC(=O)Nc1ccccc1OC	23051*	-2.5	0.7	-1.3
COc1ccccc1CNC(=O)c1ccc(NS(C)(=O)=O)cc1	6854	3.1	-0.6	-18.0
Cc1cccc(NS(=O)(=O)c2ccc(C3CCCCC3)cc2)n1	22937*	0.3	-1.7	-2.9
COC(=O)C1=C(C)n2nnnc2NC1c1cc2ccccc2o1 (centres undefined)	17991*	-7.1	?	9.2
FC(F)(F)c1cc(C(F)(F)F)c2ccc(N3CCOCC3)nc2n1	4107	7.1	-1.7	-39.3
C/C(=N\Nc1ncnc2sc(C)c(C)c12)c1ccccn1	9536	18.7	40.4*	39.8*
CCCCC(=O)Nc1ccc(N2CCCC2)cc1	1448	-27.8	-0.1	-130.7
CC(=O)C1=C(C)Nc2ncnn2C1c1ccccc1F (centres undefined)	3810	-4.6	1.3	26.0
COCCN1C(=O)/C(=C/c2ccc(N3CCCC3)cc2C)SC1=S	18023*	57.6*	100.0*	27.8
CCOc1cc(C2C3=C(CCCC3=O)Nc3nc(C(=O)OC)nn32)ccc1OC (centres undefined)	22585*	-1.0	1.0	1.0
Cc1ccc(C(=O)CSc2nc3ccccc3c(=O)[nH]2)cc1	21593*	-8.0	2.8	3.7
CCN(C[C@H]1N[C@@](CC)(C(=O)OC)[C@H]2C(=O)N(Cc3ccccc3)C(=O)[C@@H]12)C(=O)C1CCCCC1	3035	12.0	-0.1	-5.3
Cc1cc(CN2CCCC(N3CCc4ccccc4C3)C2)cc(C)c1O (centres undefined)	3835	-21.3	-2.0	-12.8
COC(=O)[C@]1(C)N[C@H](CN(C)C(=O)C2CCCCC2)[C@@H]2C(=O)N(Cc3ccccc3)C(=O)[C@@H]21	3912	-8.9	-0.7	-6.8
CCOC(=O)c1cc(NC(=O)N(C(C)C)C(C)C)c(C)nc1C	16634*	-1.8	-1.0	-5.2
CCOC(=O)C(C(=O)OCC)c1cc(Br)c2noc3c2c1C(=O)c1ccccc1-3	3932	58.0*	67.8*	-5.7
Cc1ccc(-c2csc3nc(C)n(N)c(=O)c23)o1	22183*	-0.9	?	0.1
CCOC(=O)c1cc(NC(=O)C2CCCO2)cc(C(=O)OCC)c1 (centres undefined)	16398*	-7.5	8.0	8.3
CCOC(=O)N1CCN(C(=O)CCc2c(C)nc3c(c(C)nn3-c3ccc(C)c(C)c3)c2C)CC1	20186*	-8.0	-0.8	-4.5
CN(C)CCNC(=S)Nc1cccc(Cl)c1	23002*	-0.9	-1.1	-1.5
COC(=O)C(C)N(C(=O)c1ccc(C(=O)c2ccccc2)cc1)c1c(C)cccc1C (centres undefined)	11141	-3.6	0.0	5.9
CCOC(=O)c1ccc(NC(=O)COC)cc1	9164	-0.6	0.9	8.1
SMILES	Bead autofluor	Anthrax LF inh2	BoNT A protease	BoNT-F LC inh
Cc1cc(S(=O)(=O)NCc2ccco2)c(C)s1	2959	0.5	0.5	3.7
CC1=CCC(C(=O)O)C(C(=O)O)C1 (centres undefined)	22181*	-0.7	-0.7	-1.4
CCOc1ccc(N(C(C)C(=O)NC(C)CC)S(C)(=O)=O)cc1 (centres undefined)	19908*	2.5	-0.2	-0.8
N#Cc1ccc(CN2CCN(C(=O)c3ccc(S(=O)(=O)NCc4ccco4)cc3)CC2)cc1	3760	1.3	-0.2	-5.9
Cc1ccc(C)c(Cn2c(=O)n(CCCC(=O)NCc3ccco3)c(=O)c3sccc32)c1	3168	-3.9	-1.1	-28.5
CC(C)OC(=O)CC(=O)CSc1nc2c(c(-c3cccs3)c1C#N)CCC2	2297	9.8	29.5*	7.2
COc1ccc(Cc2c(O)nc[nH]c2=O)cc1	16832*	2.3	?	-5.0
O=c1nc2sc3ccccc3n2c(=O)n1-c1ccc(Cl)cc1	3826	0.6	-0.4	0.5
Fc1ccc(C[n+]2csc3ccccc32)cc1	22598*	-2.1	?	-1.5
CCC1CCCCN1C(=O)N[C@@H](Cc1ccccc1)C(=O)O (some centres undefined)	23663*	-0.1	0.2	-2.7
CCCCN1CCC(C#N)(Nc2ccccc2)CC1	24452*	-0.2	-3.9	-5.8
CCOC(=O)c1ccc(NC(=O)N2CCN(C3CCCCC3)CC2)cc1	16368*	-2.8	-0.6	-2.8
Cc1csc(NC(=O)C2CCCO2)n1 (centres undefined)	21132*	-1.1	2.6	3.9
c1ccc(-c2nnc3n2N=C(c2ccc4c(c2)OCO4)CS3)nc1	18035*	-0.8	4.8	5.6
O=C(NC1CCCCC1)c1cc(S(=O)(=O)N2CCOCC2)ccc1Cl	3230	6.6	-3.2	21.8
CCn1c(=O)c(C(=O)NCc2ccc(Cl)cc2)c(O)c2ccccc21	3888	3.7	0.7	?
Cc1onc(-c2c(F)cccc2Cl)c1C(=O)Nc1sc2c(c1C(N)=O)CCC2	16903*	-2.7	-0.7	-1.9
O=C1Nc2cc(Cl)ccc2C1(N1CCNCC1)C(F)(F)F (centres undefined)	18877*	-7.0	2.4	-0.6
COc1ccc(N=C2SC(CC(=O)Nc3ccc(OC)cc3OC)C(=O)N2C)cc1 (centres undefined)	20859*	-2.5	3.2	4.7
CN(C(=O)CN1CCC(NC(=O)C2CCCCC2)CC1)C1CCCCC1	23953*	-3.1	-1.7	-4.5
CCOc1ccc(C2=Nn3c(nnc3-c3ccccn3)SC2)cc1	3895	-1.4	-0.9	-20.0
COc1ccc(CCNC(=O)CCC2COc3ccccc3O2)cc1OC (centres undefined)	9700	-3.6	-3.8	-28.1
Cc1ccc(C)c(S(=O)(=O)NCCN2CCOCC2)c1	3561	10.5	2.7	0.6
CCN(CC)c1ccc(S(=O)(=O)N(CC)CC)cc1NC(=O)c1cccnc1	4143	7.3	-0.2	-3.1
CSc1nc(NCc2ccco2)c2sc3nc(C(C)C)c4c(c3c2n1)CC(C)(C)OC4	19909*	0.1	?	-0.1
SMILES	Bead autofluor	Anthrax LF inh2	BoNT A protease	BoNT-F LC inh
COC(=O)c1ccc(Cl)c(NC(=O)CN2CCOCC2)c1	2852	-0.9	1.1	-2.5
CCc1ccc(C(=O)COC(=O)c2cc([N+](=O)[O-])ccc2N2CCOCC2)cc1	5256	2.4	5.2	2.9
CC1(NC(=O)N2CCCCC2)CCS(=O)(=O)C1 (centres undefined)	22585*	-1.1	2.5	3.2
O=C(O)CCS(=O)(=O)Cc1cccc(Cl)c1	23460*	-1.1	-1.3	-1.6
Cc1nc(SCC(=O)Nc2nnc(C(C)C)s2)n[nH]1	6276	-2.1	-1.6	-8.8
CCCC(=O)NC(Nc1ccc(S(=O)(=O)Nc2cc(C)on2)cc1)(C(=O)OCC)C(F)(F)F (centres undefined)	8537	2.7	0.1	0.5
COc1ccc(OCC(=O)NNC(=S)NC(=O)c2ccc(Br)o2)cc1	6572	-3.0	-2.7	-4.6
CC(C)CCNC(=O)C(c1ccco1)N(Cc1ccc(F)cc1)C(=O)c1snc(C(N)=O)c1N (centres undefined)	19358*	-4.7	-0.2	-3.1
Cc1nn(Cc2ccccc2)c(C)c1CNC(=O)CN=C1NS(=O)(=O)c2ccccc21	5766	-1.4	3.7	20.2
Cn1c(=O)c2c(nc(CN3CCN(c4ccccc4)CC3)n2Cc2c(F)cccc2Cl)n(C)c1=O	22170*	-2.3	?	-2.5
Cc1c(Cl)cccc1NC(=O)CCN1CCCCCC1	8142	18.9	-2.0	-9.7
